Assay results as given in the supplement of paper PMC11732987, “Enantioselective OTUD7B fragment discovery through chemoproteomics screening and high-throughput optimisation” (Communications Chemistry, 2025).

Key:
Assay in all cases: log2 ratio of Biotin-Ahx-Ub-VS probe labelling (fragment/DMSO); higher = less target engagement (more negative = stronger competition), active = hit call of the paper (q ≤ 0.05, log2 ratio ≤ -1)
Conditions in all cases: compound concentration: 200 uM; treatment time: 3 h
USP34 = USP34 (UniProt Q70CQ2)
Chain of USP34 (Q70CQ2 whole entry, the tested form may be a part): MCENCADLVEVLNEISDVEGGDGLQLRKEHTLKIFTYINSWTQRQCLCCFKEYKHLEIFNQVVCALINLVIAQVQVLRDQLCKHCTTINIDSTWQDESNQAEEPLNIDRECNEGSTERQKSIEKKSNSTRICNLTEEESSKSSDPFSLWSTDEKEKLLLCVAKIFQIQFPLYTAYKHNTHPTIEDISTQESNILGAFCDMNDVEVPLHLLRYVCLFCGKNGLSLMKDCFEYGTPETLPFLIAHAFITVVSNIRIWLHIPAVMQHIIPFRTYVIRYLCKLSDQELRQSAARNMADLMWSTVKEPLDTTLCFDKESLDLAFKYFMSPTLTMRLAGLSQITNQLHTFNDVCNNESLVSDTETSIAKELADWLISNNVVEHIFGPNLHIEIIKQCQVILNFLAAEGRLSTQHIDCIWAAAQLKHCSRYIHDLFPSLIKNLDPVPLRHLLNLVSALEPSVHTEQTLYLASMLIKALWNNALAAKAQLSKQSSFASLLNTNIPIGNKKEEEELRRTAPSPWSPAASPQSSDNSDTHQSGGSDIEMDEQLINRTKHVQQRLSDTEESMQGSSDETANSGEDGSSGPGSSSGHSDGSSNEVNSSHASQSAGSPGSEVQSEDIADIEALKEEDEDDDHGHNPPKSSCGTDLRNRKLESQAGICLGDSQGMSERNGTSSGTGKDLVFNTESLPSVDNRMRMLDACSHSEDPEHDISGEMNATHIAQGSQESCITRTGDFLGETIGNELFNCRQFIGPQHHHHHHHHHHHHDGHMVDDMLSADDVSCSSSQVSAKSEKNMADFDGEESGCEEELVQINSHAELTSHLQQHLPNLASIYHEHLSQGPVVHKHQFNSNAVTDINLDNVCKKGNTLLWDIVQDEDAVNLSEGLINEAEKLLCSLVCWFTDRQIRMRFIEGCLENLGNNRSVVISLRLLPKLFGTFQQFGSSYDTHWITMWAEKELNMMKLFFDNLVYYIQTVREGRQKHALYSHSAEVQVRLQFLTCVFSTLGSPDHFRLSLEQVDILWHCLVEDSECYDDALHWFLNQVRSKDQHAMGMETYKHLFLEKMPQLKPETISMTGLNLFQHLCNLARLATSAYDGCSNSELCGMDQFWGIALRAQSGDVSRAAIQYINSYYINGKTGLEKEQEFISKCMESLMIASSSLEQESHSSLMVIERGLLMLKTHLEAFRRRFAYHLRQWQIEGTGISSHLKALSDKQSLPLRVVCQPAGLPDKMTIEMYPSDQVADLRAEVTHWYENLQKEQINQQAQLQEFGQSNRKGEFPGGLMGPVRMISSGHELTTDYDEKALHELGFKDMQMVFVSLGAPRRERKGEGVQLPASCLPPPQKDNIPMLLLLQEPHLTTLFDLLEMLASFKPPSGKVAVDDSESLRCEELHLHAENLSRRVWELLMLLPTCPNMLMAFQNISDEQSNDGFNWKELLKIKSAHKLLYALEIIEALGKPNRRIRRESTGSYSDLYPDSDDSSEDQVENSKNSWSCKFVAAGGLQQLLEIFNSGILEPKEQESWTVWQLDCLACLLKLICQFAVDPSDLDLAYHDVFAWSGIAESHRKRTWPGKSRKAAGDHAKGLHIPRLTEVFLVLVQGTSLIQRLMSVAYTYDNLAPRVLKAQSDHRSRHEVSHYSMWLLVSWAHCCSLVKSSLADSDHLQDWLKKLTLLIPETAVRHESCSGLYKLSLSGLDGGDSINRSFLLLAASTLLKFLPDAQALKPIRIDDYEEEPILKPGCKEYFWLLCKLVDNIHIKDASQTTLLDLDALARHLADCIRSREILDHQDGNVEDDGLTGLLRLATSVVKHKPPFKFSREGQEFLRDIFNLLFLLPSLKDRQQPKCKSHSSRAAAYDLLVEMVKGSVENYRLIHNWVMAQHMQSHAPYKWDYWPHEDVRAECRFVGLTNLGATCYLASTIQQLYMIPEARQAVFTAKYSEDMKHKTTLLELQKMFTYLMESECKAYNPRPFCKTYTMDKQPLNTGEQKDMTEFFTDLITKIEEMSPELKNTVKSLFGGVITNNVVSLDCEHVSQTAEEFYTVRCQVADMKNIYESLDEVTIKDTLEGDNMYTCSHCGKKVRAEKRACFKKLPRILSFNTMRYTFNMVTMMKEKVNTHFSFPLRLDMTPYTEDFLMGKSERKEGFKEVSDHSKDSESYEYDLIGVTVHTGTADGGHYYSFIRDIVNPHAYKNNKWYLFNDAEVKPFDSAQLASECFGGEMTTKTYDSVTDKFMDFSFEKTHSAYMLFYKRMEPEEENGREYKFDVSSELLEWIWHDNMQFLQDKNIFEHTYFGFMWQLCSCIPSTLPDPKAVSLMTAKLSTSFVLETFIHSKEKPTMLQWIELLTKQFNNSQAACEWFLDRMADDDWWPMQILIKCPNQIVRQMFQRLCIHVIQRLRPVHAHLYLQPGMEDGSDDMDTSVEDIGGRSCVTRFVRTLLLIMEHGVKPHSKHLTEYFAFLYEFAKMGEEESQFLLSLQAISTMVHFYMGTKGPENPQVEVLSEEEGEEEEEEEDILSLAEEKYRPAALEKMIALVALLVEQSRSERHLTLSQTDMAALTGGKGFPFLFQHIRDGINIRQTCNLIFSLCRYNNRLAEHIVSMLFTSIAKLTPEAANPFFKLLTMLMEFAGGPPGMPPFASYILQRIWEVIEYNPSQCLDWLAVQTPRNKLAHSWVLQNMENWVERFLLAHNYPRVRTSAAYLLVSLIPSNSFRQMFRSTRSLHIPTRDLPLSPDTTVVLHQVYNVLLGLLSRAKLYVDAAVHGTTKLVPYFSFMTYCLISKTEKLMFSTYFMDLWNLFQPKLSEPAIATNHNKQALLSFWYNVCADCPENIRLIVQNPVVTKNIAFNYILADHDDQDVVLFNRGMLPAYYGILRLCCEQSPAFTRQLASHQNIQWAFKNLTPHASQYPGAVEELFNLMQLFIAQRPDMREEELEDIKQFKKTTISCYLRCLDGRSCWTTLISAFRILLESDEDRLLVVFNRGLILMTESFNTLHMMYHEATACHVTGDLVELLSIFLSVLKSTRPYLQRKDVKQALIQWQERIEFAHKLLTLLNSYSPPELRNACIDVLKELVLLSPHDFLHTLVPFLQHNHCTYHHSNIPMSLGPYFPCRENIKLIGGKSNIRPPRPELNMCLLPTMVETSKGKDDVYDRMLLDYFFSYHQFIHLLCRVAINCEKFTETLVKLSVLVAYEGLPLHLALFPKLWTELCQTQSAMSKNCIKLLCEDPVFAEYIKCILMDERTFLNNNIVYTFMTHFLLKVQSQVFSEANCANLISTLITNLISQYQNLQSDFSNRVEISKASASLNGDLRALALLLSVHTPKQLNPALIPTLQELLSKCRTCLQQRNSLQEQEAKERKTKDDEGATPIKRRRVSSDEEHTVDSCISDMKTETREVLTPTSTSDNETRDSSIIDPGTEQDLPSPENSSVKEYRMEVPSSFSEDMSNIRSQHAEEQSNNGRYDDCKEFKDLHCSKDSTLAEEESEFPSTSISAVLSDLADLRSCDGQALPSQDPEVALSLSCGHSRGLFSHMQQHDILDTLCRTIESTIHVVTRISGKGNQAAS
Summary of the method: (§1)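 HEK293T lysate in Tris/CHAPS/IGEPAL buffer with protease inhibitors (495 µg per sample) was given fragment at 200 µM or vehicle for 3 h, in triplicate. It then received Biotin-Ahx-Ub-VS at 0.5 µM final for 1 h. Labelled DUBs were NeutrAvidin-enriched, digested with LysC and trypsin, and run by diaPASEF LC-MS/MS. Values are average log2 fragment/vehicle ratios by unpaired t-test on global-median-normalised Spectronaut quantities of proteins with ≥2 unique peptides.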

USP36 = target: T1, USP36 (UniProt Q9P275)
T1 sequence (whole entry): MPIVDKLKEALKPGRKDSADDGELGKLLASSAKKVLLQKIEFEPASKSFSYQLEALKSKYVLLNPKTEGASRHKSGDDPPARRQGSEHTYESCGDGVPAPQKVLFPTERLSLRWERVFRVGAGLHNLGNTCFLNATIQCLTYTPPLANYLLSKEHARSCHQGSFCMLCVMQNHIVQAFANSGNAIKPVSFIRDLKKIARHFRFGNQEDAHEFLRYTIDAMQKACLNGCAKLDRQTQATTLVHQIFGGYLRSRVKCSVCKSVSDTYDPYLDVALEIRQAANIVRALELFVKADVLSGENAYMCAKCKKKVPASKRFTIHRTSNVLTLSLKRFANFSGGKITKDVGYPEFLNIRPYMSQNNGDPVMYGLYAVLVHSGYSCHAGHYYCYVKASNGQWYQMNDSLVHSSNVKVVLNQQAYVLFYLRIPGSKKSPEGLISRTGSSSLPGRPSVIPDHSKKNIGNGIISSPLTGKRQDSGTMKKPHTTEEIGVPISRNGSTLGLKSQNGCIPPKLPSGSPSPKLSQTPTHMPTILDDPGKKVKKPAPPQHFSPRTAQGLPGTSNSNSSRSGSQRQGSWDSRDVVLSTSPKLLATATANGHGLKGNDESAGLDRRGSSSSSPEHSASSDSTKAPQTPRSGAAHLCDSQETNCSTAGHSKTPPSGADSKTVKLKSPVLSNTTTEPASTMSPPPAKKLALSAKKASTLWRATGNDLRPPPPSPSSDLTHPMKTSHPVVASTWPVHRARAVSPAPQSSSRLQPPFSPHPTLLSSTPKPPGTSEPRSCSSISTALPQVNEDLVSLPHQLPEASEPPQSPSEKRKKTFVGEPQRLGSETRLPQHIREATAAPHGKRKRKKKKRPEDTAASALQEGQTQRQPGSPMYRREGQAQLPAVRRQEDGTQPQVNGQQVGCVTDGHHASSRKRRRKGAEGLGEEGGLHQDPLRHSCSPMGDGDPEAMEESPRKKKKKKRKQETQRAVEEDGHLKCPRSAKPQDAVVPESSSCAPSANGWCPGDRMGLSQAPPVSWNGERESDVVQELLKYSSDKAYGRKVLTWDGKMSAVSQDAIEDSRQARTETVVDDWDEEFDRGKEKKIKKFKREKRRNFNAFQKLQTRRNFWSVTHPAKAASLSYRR
Summary of the method: as §1

USP38 = target: T2, USP38 (UniProt Q8NB14)
T2 sequence (whole entry): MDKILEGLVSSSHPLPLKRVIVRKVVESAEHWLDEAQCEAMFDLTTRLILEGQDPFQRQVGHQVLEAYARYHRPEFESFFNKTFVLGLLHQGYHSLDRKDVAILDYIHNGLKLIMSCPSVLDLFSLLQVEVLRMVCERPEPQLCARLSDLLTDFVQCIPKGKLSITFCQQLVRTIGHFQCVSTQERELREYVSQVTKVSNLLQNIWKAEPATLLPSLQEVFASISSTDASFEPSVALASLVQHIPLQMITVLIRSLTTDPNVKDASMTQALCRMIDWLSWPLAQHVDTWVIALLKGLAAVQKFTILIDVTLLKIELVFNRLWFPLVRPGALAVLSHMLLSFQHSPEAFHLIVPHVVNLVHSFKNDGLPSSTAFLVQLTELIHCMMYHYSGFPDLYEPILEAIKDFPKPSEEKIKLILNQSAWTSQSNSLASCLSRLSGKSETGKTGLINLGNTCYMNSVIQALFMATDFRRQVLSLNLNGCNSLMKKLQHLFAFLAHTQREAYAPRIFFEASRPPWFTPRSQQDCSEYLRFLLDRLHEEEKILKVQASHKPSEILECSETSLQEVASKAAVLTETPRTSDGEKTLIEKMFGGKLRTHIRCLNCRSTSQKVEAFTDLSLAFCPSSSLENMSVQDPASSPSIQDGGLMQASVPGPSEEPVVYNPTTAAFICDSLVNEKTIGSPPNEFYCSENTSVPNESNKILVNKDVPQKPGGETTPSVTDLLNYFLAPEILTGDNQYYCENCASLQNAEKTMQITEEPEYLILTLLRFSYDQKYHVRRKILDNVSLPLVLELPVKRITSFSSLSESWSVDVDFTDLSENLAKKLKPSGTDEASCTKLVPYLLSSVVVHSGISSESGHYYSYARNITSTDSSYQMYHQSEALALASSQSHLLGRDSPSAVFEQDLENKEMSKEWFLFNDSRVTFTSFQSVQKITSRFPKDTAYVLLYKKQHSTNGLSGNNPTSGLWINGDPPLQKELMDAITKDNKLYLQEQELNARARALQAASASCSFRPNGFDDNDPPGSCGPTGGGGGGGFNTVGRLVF
Summary of the method: as §1

USP39 = target: T3, USP39 (UniProt Q53GS9)
T3 sequence (whole entry): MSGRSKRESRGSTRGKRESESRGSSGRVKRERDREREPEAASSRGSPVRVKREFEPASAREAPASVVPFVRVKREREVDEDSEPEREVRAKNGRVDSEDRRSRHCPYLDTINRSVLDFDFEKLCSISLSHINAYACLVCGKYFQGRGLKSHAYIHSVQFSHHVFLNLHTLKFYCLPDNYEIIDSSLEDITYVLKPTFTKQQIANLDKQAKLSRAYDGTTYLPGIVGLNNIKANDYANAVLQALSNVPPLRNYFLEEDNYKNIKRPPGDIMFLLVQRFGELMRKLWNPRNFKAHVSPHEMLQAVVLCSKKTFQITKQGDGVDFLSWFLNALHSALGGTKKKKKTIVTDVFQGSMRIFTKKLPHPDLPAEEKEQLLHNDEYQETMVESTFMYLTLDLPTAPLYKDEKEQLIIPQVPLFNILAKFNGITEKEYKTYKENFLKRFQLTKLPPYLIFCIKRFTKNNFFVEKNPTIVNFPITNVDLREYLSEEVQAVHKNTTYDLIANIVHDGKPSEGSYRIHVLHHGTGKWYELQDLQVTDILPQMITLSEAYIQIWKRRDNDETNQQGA
Summary of the method: as §1

USP4 = target: T4, USP4 (UniProt Q13107)
T4 sequence (whole entry): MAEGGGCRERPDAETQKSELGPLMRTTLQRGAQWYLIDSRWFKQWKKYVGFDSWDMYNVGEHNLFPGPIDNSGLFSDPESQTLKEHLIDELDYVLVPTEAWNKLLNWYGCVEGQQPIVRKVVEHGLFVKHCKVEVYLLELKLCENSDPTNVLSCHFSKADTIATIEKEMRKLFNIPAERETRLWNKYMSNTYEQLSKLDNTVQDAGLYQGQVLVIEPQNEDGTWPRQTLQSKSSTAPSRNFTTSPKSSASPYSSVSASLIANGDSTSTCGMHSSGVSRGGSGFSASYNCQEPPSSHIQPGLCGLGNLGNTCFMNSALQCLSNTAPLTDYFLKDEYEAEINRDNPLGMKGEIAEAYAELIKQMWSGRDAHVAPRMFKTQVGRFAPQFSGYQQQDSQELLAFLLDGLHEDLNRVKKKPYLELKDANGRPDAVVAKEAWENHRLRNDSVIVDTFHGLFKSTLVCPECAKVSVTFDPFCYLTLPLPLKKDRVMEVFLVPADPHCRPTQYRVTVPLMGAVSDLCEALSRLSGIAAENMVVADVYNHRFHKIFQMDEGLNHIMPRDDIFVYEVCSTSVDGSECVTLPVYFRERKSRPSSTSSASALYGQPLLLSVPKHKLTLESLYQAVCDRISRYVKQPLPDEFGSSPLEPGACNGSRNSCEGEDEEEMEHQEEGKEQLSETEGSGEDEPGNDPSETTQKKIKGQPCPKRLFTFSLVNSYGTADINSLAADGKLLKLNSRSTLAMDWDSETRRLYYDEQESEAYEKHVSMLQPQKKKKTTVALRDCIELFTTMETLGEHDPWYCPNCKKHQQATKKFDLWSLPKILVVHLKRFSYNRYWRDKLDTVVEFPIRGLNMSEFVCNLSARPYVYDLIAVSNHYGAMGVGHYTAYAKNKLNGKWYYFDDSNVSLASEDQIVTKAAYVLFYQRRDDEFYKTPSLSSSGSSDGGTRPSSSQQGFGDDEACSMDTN
Summary of the method: as §1

Measured: log2 ratio of Biotin-Ahx-Ub-VS probe labelling

O=C(CCl)N1CCCC1c1ccsc1 (stereo not given)
inactive: USP34 -0.191 | USP36 -0.111 | USP38 -0.0937 | USP39 -0.0825 | USP4 -0.821
